ASM inhibitor: Inhibitors of Secretory Acid Sphingomyelinase (S-ASM): qHTS; Sphingomyelin phosphodiesterase (Homo sapiens), P17405; placental ASM, HMU-PC fluorogenic substrate, 60 min; Potency, µM (top dose mostly 57.5 µM), for inactives: at the highest dose activity change, negative = inhibition, usual class: inhibitors; hit rate 0.006% among 340,000
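HMU-PC0 cleavage (9 uM final) by human placental ASM, 60 min at 37 °C following 10 min compound exposure at RT; stopped at pH 10, fluorescence Ex 386/Em 447 nm.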
PLK1 PBD block: qHTS for Inhibitors of PLK1-PDB (polo-like kinase 1 - polo-box domain): Primary Screen. Serine/threonine-protein kinase PLK1 (Homo sapiens), P53350. Plk1 PBD binding of FITC phosphopeptide, fluorescence polarization. Potency, µM, for the others: max response, negative = inhibition, actives largely listed as inhibitors. hit rate 2.8% among 360,000. AID 720504, 2013; note: series mostly up to about 57 µM; % is set by controls: 0 for no effect and ±100 for the full control effect; nearly all actives have a fitted effect of over 65% in size
TDP1 block: qHTS Assay for Inhibitors of Tyrosyl-DNA Phosphodiesterase (TDP1); hit rate 0.28% among 350,000; Potency, µM (highest dose often 130 µM), for the others: top-dose activity change, negative = inhibition, actives largely listed as inhibitors; recombinant TDP1, AlphaScreen DNA substrate cleavage; Tyrosyl-DNA phosphodiesterase 1 (Homo sapiens), Q9NUW8; note: % is set by controls: 0 for no effect and ±100 for the full control effect; nearly all actives have a fitted effect of over 40% in size
Target sequence (Q9NUW8 whole entry, looked up): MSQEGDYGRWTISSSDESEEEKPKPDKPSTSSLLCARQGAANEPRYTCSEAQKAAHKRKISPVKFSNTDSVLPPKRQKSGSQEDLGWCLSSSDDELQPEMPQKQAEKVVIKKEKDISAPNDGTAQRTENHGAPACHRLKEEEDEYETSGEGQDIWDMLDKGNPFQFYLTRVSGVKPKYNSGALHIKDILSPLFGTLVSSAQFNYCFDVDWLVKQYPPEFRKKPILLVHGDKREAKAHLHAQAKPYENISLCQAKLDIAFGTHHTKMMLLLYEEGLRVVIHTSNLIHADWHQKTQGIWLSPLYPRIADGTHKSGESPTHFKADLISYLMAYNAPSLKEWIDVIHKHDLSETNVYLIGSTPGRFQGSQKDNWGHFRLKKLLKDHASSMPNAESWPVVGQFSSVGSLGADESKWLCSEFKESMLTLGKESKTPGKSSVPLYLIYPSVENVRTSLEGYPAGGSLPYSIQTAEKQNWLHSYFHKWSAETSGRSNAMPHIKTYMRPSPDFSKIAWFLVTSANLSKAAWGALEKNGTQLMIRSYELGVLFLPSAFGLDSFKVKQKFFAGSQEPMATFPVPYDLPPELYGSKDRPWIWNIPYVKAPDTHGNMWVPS
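AlphaScreen read-out: signal falls as enzyme removes the 3' tyrosine-FITC from a 5'-biotinylated DNA oligo (15 nM, 5 min, RT). Enzyme was E. coli-made recombinant Tdp1 at 1 nM, exposed to compound for 15 min beforehand; beads 10 ug/ml, 10 min.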
Pin1 inh: qHTS Assay to Find Inhibitors of Pin1 | Peptidyl-prolyl cis-trans isomerase NIMA-interacting 1 (Homo sapiens), Q13526 | Pin1 FP peptide displacement, HiFluor488, 10 min | Potency, µM (titrated, usually from 115 µM), without a hit: at the highest dose activity, negative = inhibition, hits mostly inhibitors | hit rate 0.009% among 390,000 | AID 504891, 2011; active = well fitted inhibition curve with a large enough effect in the polarisation, with a control signal flat, not every such curve was filed as active; inconclusive = small, poorly fitted or top-dose-only effect, or effect the other way, or a change in a side signal; inactive = no such curve, though single readings can be large or run the other way; the % refers to the polarisation; note: % is set by controls: 0 for no effect and ±100 for the full control effect
VDR inhibitor: Inhibitors of the vitamin D receptor (VDR): qHTS; VDR-SRC2-3 peptide fluorescence polarization, 2 h; hit rate 0.93% among 400,000; Potency, µM, for the others: max response, negative = inhibition, usual class: inhibitors; Vitamin D3 receptor (Homo sapiens), P11473; note: % is set by controls: 0 for no effect and ±100 for the full control effect
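Two reagent solutions held at 4 deg C in the dark were dispensed, compounds pinned at 23 nl, and the mixture incubated 2 h at room temperature. Read-out: fluorescence polarization of VDR–SRC2-3 peptide binding.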
Tb PFK block: qHTS Assay to Find Inhibitors of T. brucei phosphofructokinase; T. brucei PFK, ADP-Glo luminescence; Potency, µM (highest dose often 57.5 µM), for inactives: at the top dose activity, negative = inhibition, most hits filed as inhibitors; hit rate 0.17% among 330,000; ATP-dependent 6-phosphofructokinase (Trypanosoma brucei brucei), O15648; AID 485367, 2010;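 note: 0% = uninhibited 1x PFK enzyme wells and -100% = no-enzyme wells; nearly all actives have a fitted effect of over 60% in size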
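Compounds were pin-transferred as a titration series up to 57 uM into substrate buffer (0.5 mM F6P, 0.1 mM ATP, pH 8.0), then 1.25 nM PFK was added and reactions ran 45 min before ADP-Glo detection.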
* = called active by the depositor; i = inactive; ? = inconclusive; . = no result given; ! = repeats disagree; [ ] = remark or other dose. Rows were chosen to be rich in hits. Some 3.1% of all compounds tested hit in one or more screens of this group. Unless noted, calls come from the whole dose curve; as a rule, active = well fitted curve in the direction sought with a large enough effect; inconclusive = small, poorly fitted or top-dose-only effect, or another doubt; inactive = no such curve, though single readings can be large; an effect the other way counts as inactive or inconclusive. Potency is the fitted concentration of half-maximal effect.

SMILES | ASM inhibitor | PLK1 PBD block | TDP1 block | Pin1 inh | VDR inhibitor | Tb PFK block
O=C(N/N=C1/CC2C=CCC12)c1ccco1 (stereo not drawn) | 3% | 30µM* | -8% | -11% | ? | 2%
C[C@@H](NCCCc1cccc(C(F)(F)F)c1)c1cccc2ccccc12 | . | . | . | . | 2% | .
CC(C)C[C@H](NC(=O)[C@H](Cc1ccccc1)NC(=O)[C@@H]1CCCN1C(=O)[C@H](CC(=O)O)NC(=O)[C@@H]1CCC(=O)N1)C(=O)N[C@@H](CCCN=C(N)N)C(=O)N[C@@H](Cc1ccccc1)C(N)=O | . | . | 6% | . | 11% | .
C(/Oc1ccccc1)=C1\Nn2c(nnc2-c2cc(-c3ccccc3)n[nH]2)S1 | . | . | -2% | 4% | 5% | .
C[C@H]1Cc2c(-c3ccccc3)nc3c(c2CO1)CN(S(=O)(=O)c1ccc2c(c1)OCCN2C)CC3 | . | . | 13%[12.3 µM] | . | . | .
O=[N+]([O-])c1cc([N+](=O)[O-])c2c(=Nc3ccccc3)n(-c3ccccc3)n(O)c2c1 | -3% | 6µM* | 9% | -4% | ? | ?
COc1ccccc1-c1nnc2n1N=C(c1c(OC)cccc1OC)CS2 | . | . | 4% | 1% | . | .
C=C1C(=O)OC2C1CCC(C)=C1C(=O)C3OC3(C)C12 (stereo not drawn) | 3% | 19µM* | . | 0% | ? | .
O=C1Nc2ccccc2C1=Nc1ccc(S(=O)(=O)Nc2nccs2)cc1 | -3% | 27µM* | -9% | . | -14% | -1%
CSc1ccc(C(=S)N2CCN(C(c3ccccc3)c3ccccc3)CC2)cc1 | -1% | 13µM* | 3% | 4% | ? | -26%
COc1ccc(OC)c(C2CC(=O)N3CN(c4ccc(C)c(Cl)c4)CSC3=C2C#N)c1 (stereo not drawn) | 0% | ? | 8% | 16% | 16µM* | -18%
CCC(C)C(N)C1=NC(C(=O)N[C@@H](CC(C)C)C(=O)N[C@H](CCC(=O)[O-])C(=O)N[C@H](C(=O)N[C@H]2CCCCNC(=O)[C@H](CC(N)=O)NC(=O)[C@@H](CC(=O)[O-])NC(=O)[C@H](Cc3cnc[nH]3)NC(=O)[C@@H](Cc3ccccc3)NC(=O)[C@H]([C@@H](C)CC)NC(=O)[C@@H](CCCN)NC2=O)[C@@H](C)CC)CS1.[Zn+2] (stereo partly drawn) | -17% | -10% | . | 20µM* | ? | .
COc1cccc(CNC(=O)CN2C(=O)N(c3ccc(C)cc3C)S(=O)(=O)c3ccccc32)c1OC | . | . | 4% | 5% | -5% | .
Nc1ccc(C(=O)Nc2cccc(NC(=O)c3ccc(N)cc3)c2)cc1 | -1% | 27µM* | 4% | 1% | ? | 0%
Cc1ccc(Oc2nc3ccccn3c(=O)c2/C=C(\C#N)C(=O)NC2CCS(=O)(=O)C2)cc1 (stereo not drawn) | 280% | -4% | . | ? | 79µM* | 0%
Cc1sc(NC(=O)CCl)c(C(=O)c2ccccc2)c1C | -1% | 27µM* | 6% | -10% | ? | 0%
COc1cc(NC(=O)Cc2cccs2)cc(OC)c1 | 2% | 3.4µM* | -4% | 4% | -8% | -10%
Cc1cccc(OCC(=O)N(Cc2ccc(C(C)(C)C)cc2)Cc2ccco2)c1 | . | . | 2% | 42% | 9% | .
N#C/C(=C\c1coc2ccccc2c1=O)C(N)=S | 1% | 12µM* | 12% | ? | ? | -17%
O=C(Nc1ccccc1-c1nc2ccccc2s1)c1ccc(F)cc1 | . | . | -5% | 0% | -13% | .
CCN(CC)CCC(c1ccc(N(C)C)cc1)c1c(OC)cc(OC)c2c1OC(=O)CC2c1ccc(N(C)C)cc1 (stereo not drawn) | . | . | 28% | -1% | -16% | .
N#C/C(=C\c1c(Cl)cccc1Cl)c1nc2ccccc2o1 | 0% | 0.42µM* | 6% | 24% | -28% | 14%
Cc1cc2c(s1)c1cnn(Cc3c(F)ccc(C)c3F)c(=O)c1n2C | . | . | . | 14% | . | .
COCCNC(=O)/C(C#N)=C/c1ccccc1Br | 1% | 24µM* | -5% | -4% | -28% | -1%
COc1ccc(CNC(=O)CCC(=O)N2CC3CCCN3c3ccccc32)cc1 (stereo not drawn) | . | . | 6% | 1% | 20% | .
SMILES | ASM inhibitor | PLK1 PBD block | TDP1 block | Pin1 inh | VDR inhibitor | Tb PFK block
CC(C)(C)OC(=O)N1CCC(c2c(C(=O)N3CCCCC3)cnn2-c2ccccc2Cl)CC1 | . | . | 0% | -4% | 7% | .
COc1ccc(CNCCS(=O)(=O)NN2CCOCC2)cc1 | -6% | 9.5µM* | . | -2% | ? | 0%
CCCCc1nc2c(c3c1C[C@H](C)OC3)CN(S(=O)(=O)CCCC)CC2 | . | . | 6%[21 µM] | . | . | .
CCOC(=O)c1sc(N)c(C(N)=O)c1C | 2% | 24µM* | 3% | -4% | -6% | 2%
O=[N+]([O-])c1ccccc1N=Nc1ccc(O)cc1O | -17% | -5% | . | ? | -12% | .
NC(=S)NCCC[C@H](N)C(=O)O | . | . | -2% | . | 50µM* | .
CC(=O)Nc1ccn(C2OC(C(COC(C)=O)NC(=O)C3CCCN3C(=O)OC(C)(C)C)C(OC(C)=O)C2OC(C)=O)c(=O)n1 (stereo not drawn) | . | . | 7% | -2% | -5% | .
CCNc1nc(NC(N)=S)nc(NC(C)(C)C)n1 | 3% | 27µM* | 3% | 2% | 10% | -9%
CCOC(=O)CN1C(=O)S/C(=C\c2ccc(-c3cccc(C(=O)O)c3C)o2)C1=O | 6% | -7% | . | 47% | 13% | .
CCc1nn2c(=O)cc(COC(=O)c3ccccc3NC(=O)C3CCCCC3)nc2s1 | . | . | 4% | 6% | 8% | .
O=C(CNS(=O)(=O)c1ccccc1)NCC(=O)OCc1ccc(Br)cc1 | -1% | 12µM* | 3% | -1% | ? | -11%
C/C=C/C=C\C(=O)Nc1cccc(C2=NOC3(C2)C[C@@H](C(N)=O)N(C(=O)c2cc([N+](=O)[O-])cc([N+](=O)[O-])c2C)C3)c1 (stereo partly drawn) | -12% | 34µM* | 2% | ? | ? | -4%
CCN(C(=O)Cn1nc(Cc2ccncc2)c2ccccc2c1=O)c1cccc(Cl)c1 | . | . | 4% | 16% | -1% | .
CNc1nc(Cl)c(SC)c(NCc2cccc(OC)c2)n1 | -5% | 11µM* | . | -2% | ? | 1%
CCOC(=O)c1nc(Nc2cccc(C)c2)c2ccccc2n1 | 1% | 21µM* | -4% | -1% | -26% | 7%
